Test results taken from the supplement of paper PMC10849652.
Targets with a hit are over-represented here; the source holds about 7,900 in all. About 0.6% of all pairs of compound and target were hits.

How the values were obtained:
Assay in all cases: log2 fold change, soluble protein after heating vs DMSO (PISA); higher = thermal stabilisation; K562 cells, 10 uM, 30 min; active = over 0.2 and 3.5 SD of the protein, either way, in both replicates (recomputed)
YWHAB = YWHAB (UniProt P31946)
Procedure, shortened: (§1)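 K562 cells at 2×10^6 cells/mL were given 10 μM compound for 30 min. Aliquots then went through 3 min of heating across 48°C-58°C, were pooled, and were extracted in PBS with 0.5% NP-40 at 4°C, and the supernatant after 21,000xg for 90 min was quantified by TMTpro 16plex LC-MS/MS with channel sums equalised. Thermal stability relative to control samples, from duplicates, is given as log2 fold change.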

YWHAQ = YWHAQ (UniProt P27348)
Procedure, shortened: as §1

YWHAZ [1] = biological target: YWHAZ (UniProt E7ESK7)
Procedure, shortened: as §1

YWHAZ [2] = biological target: YWHAZ (UniProt P63104)
Procedure, shortened: as §1

YY1 = YY1 (UniProt P25490)
Procedure, shortened: as §1

ZADH2 = ZADH2 (UniProt Q8N4Q0)
Procedure, shortened: as §1

ZBTB17 isoform 2 = ZBTB17 isoform 2 (UniProt Q13105)
Procedure, shortened: as §1

ZBTB21 = ZBTB21 (UniProt Q9ULJ3)
Procedure, shortened: as §1

ZC3H18 = ZC3H18 (UniProt Q86VM9)
Procedure, shortened: as §1

ZC3H8 = ZC3H8 (UniProt Q8N5P1)
Procedure, shortened: as §1

ZC3HC1 = ZC3HC1 (UniProt Q86WB0)
Procedure, shortened: as §1

ZCCHC9 = ZCCHC9 (UniProt Q8N567)
Procedure, shortened: as §1

ZDHHC17 = ZDHHC17 (UniProt Q8IUH5)
Procedure, shortened: as §1

ZDHHC20 = ZDHHC20 (UniProt Q5W0Z9)
Procedure, shortened: as §1

ZDHHC5 = ZDHHC5 (UniProt Q9C0B5)
Procedure, shortened: as §1

ZBTB43 = ZBTB43 (UniProt O43298)
Procedure, shortened: as §1

ZDHHC7 isoform 2 = ZDHHC7 isoform 2 (UniProt Q9NXF8)
Procedure, shortened: as §1

ZDHHC8 isoform 3 = ZDHHC8 isoform 3 (UniProt Q9ULC8)
Procedure, shortened: as §1

ZDHHC6 = ZDHHC6 (UniProt Q9H6R6)
Procedure, shortened: as §1

Measured: log2 fold change

ZDHHC20, sequence (Q5W0Z9 whole entry, looked up): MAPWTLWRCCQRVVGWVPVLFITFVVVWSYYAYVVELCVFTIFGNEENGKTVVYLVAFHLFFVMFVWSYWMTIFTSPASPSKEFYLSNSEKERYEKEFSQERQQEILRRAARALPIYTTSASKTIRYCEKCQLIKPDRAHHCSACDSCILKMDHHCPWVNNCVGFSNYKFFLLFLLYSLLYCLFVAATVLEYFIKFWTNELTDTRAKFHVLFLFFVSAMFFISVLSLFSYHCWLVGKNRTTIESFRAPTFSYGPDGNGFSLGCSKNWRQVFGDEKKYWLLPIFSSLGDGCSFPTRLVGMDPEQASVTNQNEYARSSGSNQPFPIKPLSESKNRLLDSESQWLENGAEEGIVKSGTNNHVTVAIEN
ZBTB43, sequence (O43298 whole entry, looked up): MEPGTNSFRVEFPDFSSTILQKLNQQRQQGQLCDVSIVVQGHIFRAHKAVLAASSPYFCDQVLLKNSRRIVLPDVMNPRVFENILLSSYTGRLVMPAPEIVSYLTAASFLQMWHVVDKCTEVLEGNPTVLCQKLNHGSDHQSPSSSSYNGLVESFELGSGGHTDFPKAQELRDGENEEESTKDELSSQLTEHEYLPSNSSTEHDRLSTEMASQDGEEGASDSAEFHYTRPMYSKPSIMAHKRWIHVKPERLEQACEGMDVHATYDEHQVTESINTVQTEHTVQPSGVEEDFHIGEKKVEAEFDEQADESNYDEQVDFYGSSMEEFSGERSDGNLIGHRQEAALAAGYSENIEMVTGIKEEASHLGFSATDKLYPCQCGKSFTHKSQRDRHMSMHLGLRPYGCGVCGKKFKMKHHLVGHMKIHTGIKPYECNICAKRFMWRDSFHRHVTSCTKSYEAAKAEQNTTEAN
ZDHHC8 isoform 3, sequence (Q9ULC8 whole entry, looked up, canonical isoform): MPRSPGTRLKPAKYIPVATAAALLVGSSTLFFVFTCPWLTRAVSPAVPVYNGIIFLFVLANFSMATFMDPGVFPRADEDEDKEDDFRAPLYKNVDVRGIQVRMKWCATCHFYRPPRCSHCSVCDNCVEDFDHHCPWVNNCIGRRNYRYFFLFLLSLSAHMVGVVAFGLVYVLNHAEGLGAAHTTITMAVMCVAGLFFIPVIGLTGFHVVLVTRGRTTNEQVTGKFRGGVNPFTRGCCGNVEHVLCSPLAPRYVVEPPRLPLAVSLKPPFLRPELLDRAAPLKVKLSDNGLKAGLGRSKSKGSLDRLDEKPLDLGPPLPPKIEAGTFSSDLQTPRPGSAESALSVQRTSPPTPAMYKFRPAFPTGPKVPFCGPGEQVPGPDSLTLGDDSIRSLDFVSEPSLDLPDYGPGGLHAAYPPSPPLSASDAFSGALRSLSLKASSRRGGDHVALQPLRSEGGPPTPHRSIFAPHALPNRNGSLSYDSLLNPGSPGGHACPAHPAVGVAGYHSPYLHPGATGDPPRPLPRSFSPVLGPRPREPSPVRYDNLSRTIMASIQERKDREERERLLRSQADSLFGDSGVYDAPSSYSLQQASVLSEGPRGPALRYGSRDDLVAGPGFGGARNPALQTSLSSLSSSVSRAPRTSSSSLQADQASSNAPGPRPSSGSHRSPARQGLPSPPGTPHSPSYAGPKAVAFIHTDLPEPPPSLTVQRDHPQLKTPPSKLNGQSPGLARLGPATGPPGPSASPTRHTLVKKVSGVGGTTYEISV
ZDHHC7 isoform 2, sequence (Q9NXF8 whole entry, looked up, canonical isoform): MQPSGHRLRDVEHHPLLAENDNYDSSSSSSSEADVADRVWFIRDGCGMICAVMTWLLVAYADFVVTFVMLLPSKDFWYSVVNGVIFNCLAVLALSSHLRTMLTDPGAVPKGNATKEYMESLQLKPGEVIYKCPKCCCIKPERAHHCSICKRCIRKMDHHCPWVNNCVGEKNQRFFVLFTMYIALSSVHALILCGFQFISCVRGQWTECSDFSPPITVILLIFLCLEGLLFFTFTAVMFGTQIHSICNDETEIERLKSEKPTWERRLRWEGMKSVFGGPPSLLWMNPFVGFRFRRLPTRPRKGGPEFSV
ZC3HC1, sequence (Q86WB0 whole entry, looked up): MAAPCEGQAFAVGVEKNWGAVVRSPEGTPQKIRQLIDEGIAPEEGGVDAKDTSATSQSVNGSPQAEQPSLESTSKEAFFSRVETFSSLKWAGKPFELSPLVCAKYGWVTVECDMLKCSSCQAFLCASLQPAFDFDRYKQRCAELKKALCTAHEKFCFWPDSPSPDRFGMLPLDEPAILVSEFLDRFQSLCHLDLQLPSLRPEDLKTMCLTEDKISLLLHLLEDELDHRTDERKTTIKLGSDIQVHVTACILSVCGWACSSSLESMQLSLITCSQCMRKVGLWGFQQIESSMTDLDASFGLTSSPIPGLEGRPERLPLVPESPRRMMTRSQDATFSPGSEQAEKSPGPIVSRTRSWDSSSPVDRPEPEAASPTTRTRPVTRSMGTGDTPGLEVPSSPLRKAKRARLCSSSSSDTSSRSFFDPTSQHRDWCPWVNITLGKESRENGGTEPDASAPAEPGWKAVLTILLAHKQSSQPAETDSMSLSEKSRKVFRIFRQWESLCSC
ZBTB17 isoform 2, sequence (Q13105 whole entry, looked up, canonical isoform): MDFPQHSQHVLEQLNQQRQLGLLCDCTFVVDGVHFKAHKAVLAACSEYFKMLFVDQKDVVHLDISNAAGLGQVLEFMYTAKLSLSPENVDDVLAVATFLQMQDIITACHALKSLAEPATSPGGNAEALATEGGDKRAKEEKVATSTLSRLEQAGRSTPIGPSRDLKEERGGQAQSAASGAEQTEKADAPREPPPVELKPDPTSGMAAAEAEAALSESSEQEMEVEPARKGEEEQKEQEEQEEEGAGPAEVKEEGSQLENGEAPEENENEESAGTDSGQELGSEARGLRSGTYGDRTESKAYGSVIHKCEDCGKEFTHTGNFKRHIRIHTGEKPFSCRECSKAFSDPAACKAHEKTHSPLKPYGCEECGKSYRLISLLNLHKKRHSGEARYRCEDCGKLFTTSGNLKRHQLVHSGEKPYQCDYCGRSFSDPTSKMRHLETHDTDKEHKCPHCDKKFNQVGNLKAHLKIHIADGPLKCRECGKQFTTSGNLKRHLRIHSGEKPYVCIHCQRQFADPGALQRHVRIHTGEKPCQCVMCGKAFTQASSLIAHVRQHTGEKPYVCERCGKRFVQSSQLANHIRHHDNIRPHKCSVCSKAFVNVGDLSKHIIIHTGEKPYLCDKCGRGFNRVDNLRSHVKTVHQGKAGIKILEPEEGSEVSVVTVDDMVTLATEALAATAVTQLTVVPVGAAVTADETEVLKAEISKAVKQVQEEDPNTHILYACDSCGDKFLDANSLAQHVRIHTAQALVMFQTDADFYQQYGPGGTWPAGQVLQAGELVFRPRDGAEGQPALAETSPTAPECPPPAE
YWHAZ (UniProt P63104), sequence (P63104 whole entry, looked up): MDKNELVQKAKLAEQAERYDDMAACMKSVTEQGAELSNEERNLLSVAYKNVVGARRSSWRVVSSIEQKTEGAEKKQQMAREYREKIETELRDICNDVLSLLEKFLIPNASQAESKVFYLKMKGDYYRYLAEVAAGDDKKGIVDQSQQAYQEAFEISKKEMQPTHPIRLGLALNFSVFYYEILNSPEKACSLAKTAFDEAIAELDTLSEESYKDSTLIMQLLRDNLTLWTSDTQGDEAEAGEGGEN
ZBTB21, sequence (Q9ULJ3 whole entry, looked up): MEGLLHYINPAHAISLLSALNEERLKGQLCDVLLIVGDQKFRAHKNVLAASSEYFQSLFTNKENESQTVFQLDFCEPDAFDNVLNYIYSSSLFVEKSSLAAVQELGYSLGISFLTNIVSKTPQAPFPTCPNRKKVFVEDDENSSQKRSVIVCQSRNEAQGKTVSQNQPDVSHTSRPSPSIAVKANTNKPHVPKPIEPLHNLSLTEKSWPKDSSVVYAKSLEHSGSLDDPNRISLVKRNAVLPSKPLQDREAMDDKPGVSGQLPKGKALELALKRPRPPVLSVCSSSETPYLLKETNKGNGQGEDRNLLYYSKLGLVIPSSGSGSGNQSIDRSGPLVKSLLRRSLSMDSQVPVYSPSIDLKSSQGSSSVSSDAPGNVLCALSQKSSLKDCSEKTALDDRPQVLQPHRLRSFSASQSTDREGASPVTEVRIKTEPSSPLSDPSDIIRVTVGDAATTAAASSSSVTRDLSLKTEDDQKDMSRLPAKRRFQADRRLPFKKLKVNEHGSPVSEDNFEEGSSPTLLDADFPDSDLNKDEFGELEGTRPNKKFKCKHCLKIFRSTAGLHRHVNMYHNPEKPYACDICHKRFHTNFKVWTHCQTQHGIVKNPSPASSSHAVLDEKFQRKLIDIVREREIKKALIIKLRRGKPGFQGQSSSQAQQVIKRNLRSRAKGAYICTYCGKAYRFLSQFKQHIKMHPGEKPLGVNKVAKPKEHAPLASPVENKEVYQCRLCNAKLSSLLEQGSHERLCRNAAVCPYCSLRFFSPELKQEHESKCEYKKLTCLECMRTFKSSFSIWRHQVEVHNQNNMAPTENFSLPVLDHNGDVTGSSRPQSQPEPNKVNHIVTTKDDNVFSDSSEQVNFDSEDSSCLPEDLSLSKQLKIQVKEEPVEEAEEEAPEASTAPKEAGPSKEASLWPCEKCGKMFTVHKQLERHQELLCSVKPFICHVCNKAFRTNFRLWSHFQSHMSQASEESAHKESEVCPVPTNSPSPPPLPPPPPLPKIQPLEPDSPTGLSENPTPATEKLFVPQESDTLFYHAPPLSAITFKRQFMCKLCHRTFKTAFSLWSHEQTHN
ZCCHC9, sequence (Q8N567 whole entry, looked up): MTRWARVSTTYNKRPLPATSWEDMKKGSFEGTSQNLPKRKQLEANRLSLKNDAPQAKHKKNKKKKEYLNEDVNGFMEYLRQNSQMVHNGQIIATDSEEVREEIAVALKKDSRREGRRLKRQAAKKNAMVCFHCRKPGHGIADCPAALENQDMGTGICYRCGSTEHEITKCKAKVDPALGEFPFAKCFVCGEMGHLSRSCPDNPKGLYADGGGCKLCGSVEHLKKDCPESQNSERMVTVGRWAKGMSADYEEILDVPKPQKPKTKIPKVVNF

COc1cccc2cc(-c3nc([C@H]4CC[C@H](C(=O)O)CC4)n4ncnc(N)c34)[nH]c12
inactive: YWHAB 0.014 | YWHAQ -0.098 | YWHAZ [1] 0.187 | YWHAZ [2] -0.052 | YY1 0.009 | ZADH2 -0.059 | ZBTB17 isoform 2 -0.006 | ZBTB21 0.129 | ZC3H18 0.014 | ZC3H8 -0.02 | ZC3HC1 0.032 | ZCCHC9 -0.121 | ZDHHC17 0.003 | ZDHHC20 0.11 | ZDHHC5 -0.007

NC1(Cc2ccc(Cl)cc2)CCN(c2ncnc3[nH]ccc23)CC1
inactive: YWHAB 0.028 | YWHAQ 0.029 | YWHAZ [1] 0.07 | YWHAZ [2] 0.059 | YY1 0.066 | ZADH2 0.008 | ZBTB17 isoform 2 -0.199 | ZBTB21 0.024 | ZBTB43 -0.053 | ZC3H18 -0.124 | ZC3H8 -0.01 | ZC3HC1 0.019 | ZCCHC9 -0.1 | ZDHHC17 0.022 | ZDHHC20 0.059 | ZDHHC5 0.071 | ZDHHC7 isoform 2 0 | ZDHHC8 isoform 3 0.063

Cc1ccc(NC(=O)c2cccc(N(C)C)c2)cc1NC(=O)c1ccc(O)cc1
inactive: YWHAB -0.008 | YWHAQ -0.023 | YWHAZ [1] 0.082 | YWHAZ [2] 0.011 | YY1 -0.012 | ZADH2 -0.047 | ZBTB21 0.101 | ZBTB43 0.141 | ZC3H18 -0.02 | ZC3H8 0.03 | ZC3HC1 -0.209 | ZCCHC9 0.062 | ZDHHC17 0.01 | ZDHHC20 0.085 | ZDHHC5 -0.007 | ZDHHC7 isoform 2 0.014

CN(CCOc1ccc(C[C@@H]2SC(=O)NC2=O)cc1)c1ccccn1 (racemic) [rosiglitazone]
inactive: YWHAB 0.038 | YWHAQ 0.012 | YWHAZ [1] 0.019 | YWHAZ [2] 0.008 | YY1 -0.015 | ZADH2 0.063 | ZBTB17 isoform 2 0.063 | ZBTB21 0.103 | ZBTB43 0.052 | ZC3H18 -0.036 | ZC3H8 -0.171 | ZC3HC1 0.086 | ZCCHC9 -0.131 | ZDHHC17 0.052 | ZDHHC20 0.059 | ZDHHC5 -0.016 | ZDHHC8 isoform 3 0.038

O=C(Nc1cccc(Nc2ncc(Br)c(NCCc3cnc[nH]3)n2)c1)N1CCCC1
inactive: YWHAB 0.006 | YWHAQ -0.089 | YWHAZ [1] -0.031 | YWHAZ [2] 0.011 | YY1 -0.065 | ZADH2 0.001 | ZBTB17 isoform 2 -0.014 | ZBTB21 0.107 | ZBTB43 -0.052 | ZC3H18 -0.126 | ZC3H8 0.038 | ZC3HC1 -0.078 | ZCCHC9 0.08 | ZDHHC17 0.011 | ZDHHC20 -0.025 | ZDHHC5 -0.076 | ZDHHC7 isoform 2 0.028 | ZDHHC8 isoform 3 0.06

Cn1cc(-c2ccc3c(c2)CCN3C(=O)Cc2cccc(C(F)(F)F)c2)c2c(N)ncnc21
inactive: YWHAB 0.005 | YWHAQ 0.124 | YWHAZ [1] 0.102 | YWHAZ [2] 0.052 | YY1 0.004 | ZADH2 0.04 | ZBTB21 0.122 | ZBTB43 0.023 | ZC3H18 -0.03 | ZC3H8 -0.084 | ZC3HC1 0.014 | ZCCHC9 -0.074 | ZDHHC17 0.018 | ZDHHC20 -0.036 | ZDHHC5 -0.02 | ZDHHC7 isoform 2 -0.088

Cc1ccc2c(=O)c3ccccc3n(CCCN)c2c1C
active: YY1 -0.433 | ZBTB17 isoform 2 1.05 | ZBTB43 -1.06 | ZC3H18 -0.612
inactive: YWHAB -0.072 | YWHAQ -0.055 | YWHAZ [1] 0.029 | YWHAZ [2] -0.009 | ZADH2 0.038 | ZBTB21 -0.183 | ZC3H8 -0.277 | ZC3HC1 -0.091 | ZCCHC9 -0.187 | ZDHHC17 0.037 | ZDHHC20 0.028 | ZDHHC5 0.08 | ZDHHC7 isoform 2 0.005 | ZDHHC8 isoform 3 0.02

C[C@@H]1COCCN1c1cc(C2(S(C)(=O)=O)CC2)nc(-c2cccc3[nH]ccc23)n1
inactive: YWHAB 0.025 | YWHAQ 0.074 | YWHAZ [1] 0.165 | YWHAZ [2] 0.011 | YY1 0.02 | ZADH2 0.22 | ZBTB21 -0.101 | ZBTB43 -0.088 | ZC3H18 -0.008 | ZC3H8 -0.151 | ZC3HC1 0.119 | ZCCHC9 -0.381 | ZDHHC17 0.005 | ZDHHC20 0.131 | ZDHHC5 -0.011 | ZDHHC6 0.067 | ZDHHC7 isoform 2 -0.037 | ZDHHC8 isoform 3 0.284
